Data on eight compounds can be found in PubChem BioAssay (Tox21).

Values without a mark were called inactive. Inconclusive results are not listed. The source made the active and inactive calls. Unless noted, calls follow the shape of the dose curve; as a rule, active = well fitted curve in the direction sought with a large enough effect in the repeat runs; inconclusive = weak or mixed curves; inactive = no such curve, though single readings can be large; an effect the other way counts as inactive or inconclusive.

For assay [1], the target named is Thyrotropin receptor (Homo sapiens) (UniProt P16473). The assay is described as follows: qHTS assay to identify small molecule agonists of the thyroid stimulating hormone receptor (TSHR) signaling pathway (AID 1224843; calls by dose curve; also: nearly all actives have a fitted effect of over 45% in size; also: potency is read from the fitted curve at half-maximal effect). The gist of the method: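 Agonist activity read as cAMP rise via d2/cryptate HTRF competition, 1 h room-temperature detection, in HEK293 cells expressing TSHR. Fifteen-point titrations, each run in triplicate, with a 30 min room-temperature incubation beforehand.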
On the technique in general: In qHTS, concentration-response curves come from the screen itself.

The nature of assay [2]: qHTS assay to identify small molecule agonists of the hypoxia (HIF-1) signaling pathway - cell viability counter screen (AID 1224844; calls by dose curve; also: nearly all actives have a fitted effect of over 50% in size; also: potency is read from the fitted curve at half-maximal effect). The gist of the method: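 Same wells as the HIF-1 reporter screen; ME-180 cells carrying HRE-bla, 17 hr treatment at 37C; CellTiter-Glo luminescence read after 30 min at room temperature.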
A short description of assay [3]: qHTS assay to identify small molecule agonists of the hypoxia (HIF-1) signaling pathway (AID 1224846; active = well fitted activation curve with a large enough effect in the signal ratio in the repeat runs, not every such curve was filed as active; the % refers to the signal ratio). The essentials:
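In ME-180 cells bearing an HRE-bla construct, 17 h treatment with DMSO-dissolved compounds at 37C was followed by CCF4-AM loading to quantify reporter induction.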

A short description of assay [4]: qHTS assay to identify small molecule agonists of H2AX - cell viability counter screen (AID 1224847; calls by dose curve; also: nearly all actives have a fitted effect of over 30% in size; also: potency is read from the fitted curve at half-maximal effect). The essentials:
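Cytotoxicity counter screen in wild-type CHO-K1 cells: a 3 hr compound treatment at 37C across 15 concentrations, followed by CellTiter-Glo luminescence to gauge viable cells.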

Assay [5] is described as follows: qHTS RealTime-Glo MT Cell Viability Assay in HepG2 cells - 24 hour (AID 1224867). Also: nearly all actives have a fitted effect of over 50% in size. The gist of the method:
(§1)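 Luminescence read-out: viable HepG2 cells reduce a prosubstrate to a NanoLuc substrate, giving a signal proportional to live cell number. Reads taken at 0, 8, 16, 24, 32 and 40 h of compound exposure at 37 C.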

A short description of assay [6]: qHTS RealTime-Glo MT Cell Viability Assay in HEK293 cells - 32 hour (AID 1224868). Also: top concentration of the series differs between compounds; nearly all actives have a fitted effect of over 50% in size. The essentials: (§2)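 Nonlytic real-time viability readout: viable cells convert prosubstrate to NanoLuc substrate, giving luminescence proportional to live cell number. HEK293, 600 cells/well, compound added after 5 h, continuous culture at 37 C.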
The nature of assay [7]: A CellTox Green Cytotoxicity Assay to monitor cytotoxicity in HEK293 cells - 0 hour (AID 1224869). Also: nearly all actives have a fitted effect of over 50% in size. The gist of the method: (§3)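 Homogeneous no-lysis format: HEK293 cell suspension mixed with CellTox Green reagent, seeded, incubated 5 h at 37 C/5% CO2, then dosed by pintool with compound in DMSO.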
The nature of assay [8]: qHTS RealTime-Glo MT Cell Viability Assay in HepG2 cells - 40 hour (AID 1224870). Also: nearly all actives have a fitted effect of over 50% in size. The gist of the method:
(§4)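 Real-time viability: cells seeded at 600 per well together with NanoLuc and cell-permeant prosubstrate, compounds added after 5 h incubation. Luminescence tracked at 0, 8, 16, 24, 32 and 40 h of exposure.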

Assay [9] is described as follows: qHTS RealTime-Glo MT Cell Viability Assay in HEK293 cells - 16 hour (AID 1224872). The essentials:
as §2

Assay [10] can be described thus: qHTS RealTime-Glo MT Cell Viability Assay in HepG2 cells - 8 hour (AID 1224873). Also: nearly all actives have a fitted effect of over 55% in size. The essentials: as §4
The nature of assay [11]: qHTS RealTime-Glo MT Cell Viability Assay in HEK293 cells - 40 hour (AID 1224874). Also: nearly all actives have a fitted effect of over 50% in size. As to conditions: RealTime-Glo luminescence; max response: hits give low values. The essentials: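 Measured as luminescence from the same continuously cultured HEK293 wells at successive time points (0, 8, 16, 24, 32, 40 h) after compound addition. Reagent present from seeding; dosing at 5 h; incubation 37 C.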

Assay [12] in a line: A CellTox Green Cytotoxicity Assay to monitor cytotoxicity in HepG2 cells - 16 hour (AID 1224876). Also: nearly all actives have a fitted effect of over 45% in size. The gist of the method: (§5)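 Fluorescent DNA-binding dye, 600 HepG2 cells/well, 5 h preincubation then compound in DMSO; same plates read at 0–40 h, 37 C.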
Assay [13] can be described thus: qHTS RealTime-Glo MT Cell Viability Assay in HepG2 cells - 32 hour (AID 1224877). Also: nearly all actives have a fitted effect of over 55% in size. The gist of the method: as §1
Assay [14] is described as follows: A CellTox Green Cytotoxicity Assay to monitor cytotoxicity in HepG2 cells - 24 hour (AID 1224878). Also: nearly all actives have a fitted effect of over 45% in size. The essentials: as §5
A short description of assay [15]: A CellTox Green Cytotoxicity Assay to monitor cytotoxicity in HepG2 cells - 40 hour (AID 1224879). Also: nearly all actives have a fitted effect of over 40% in size. The gist of the method: as §5
Assay [16] in a line: qHTS assay to identify small molecule agonists of H2AX (AID 1224845; active = well fitted activation curve with a large enough effect in the signal ratio in the repeat runs, not every such curve was filed as active; the % refers to the signal ratio). The gist of the method:
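Phospho-H2AX Ser139 measured by HTRF (ex 320 nm; em 665 and 620 nm) after 24 hr antibody incubation. Compounds, 15 concentrations, 0.76% DMSO, were applied to CHO-K1 cells for 3hr at 37C before lysis.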

The nature of assay [17]: qHTS assay to identify small molecule antagonists of the estrogen related receptor (ERR) signaling pathway from Tox21 library (AID 1224848). Also: nearly all actives have a fitted effect of over 50% in size. The essentials: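 Luciferase luminescence (ONE-Glo, 30 min room temperature) was the read-out. Cells of the NTP-supplied ERR line, 2,000 per well, were given 6 h at 37 C before compound addition in DMSO and 18 h exposure at 37 C.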

A short description of assay [18]: qHTS assay to identify small molecule agonists of the estrogen related receptor (ERR) signaling pathway from Tox21 library (AID 1224849; calls by dose curve; also: nearly all actives have a fitted effect of over 15% in size). The conditions noted are these: ERR reporter cell line, ONE-Glo luciferase, 18 h; at 92.4 µM (top of the series) unless noted. The essentials:
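Reporter cells (ERR, NTP source) treated with Tox21 10K compounds 18 h, 37 C. Readout: ONE-Glo luminescence, 30 min RT.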

A short description of assay [19]: A CellTox Green Cytotoxicity Assay to monitor cytotoxicity in HEK293 cells - 40 hour (AID 1224871). Also: nearly all actives have a fitted effect of over 45% in size. The gist of the method:
as §3

Assay [20] can be described thus: A CellTox Green Cytotoxicity Assay to monitor cytotoxicity in HEK293 cells - 24 hour (AID 1224875). Also: nearly all actives have a fitted effect of over 45% in size. The gist of the method:
as §3
% is scaled to controls: 0 for no effect and ±100 for the full control effect.

Chain of Thyrotropin receptor (Homo sapiens) (P16473 whole entry, looked up): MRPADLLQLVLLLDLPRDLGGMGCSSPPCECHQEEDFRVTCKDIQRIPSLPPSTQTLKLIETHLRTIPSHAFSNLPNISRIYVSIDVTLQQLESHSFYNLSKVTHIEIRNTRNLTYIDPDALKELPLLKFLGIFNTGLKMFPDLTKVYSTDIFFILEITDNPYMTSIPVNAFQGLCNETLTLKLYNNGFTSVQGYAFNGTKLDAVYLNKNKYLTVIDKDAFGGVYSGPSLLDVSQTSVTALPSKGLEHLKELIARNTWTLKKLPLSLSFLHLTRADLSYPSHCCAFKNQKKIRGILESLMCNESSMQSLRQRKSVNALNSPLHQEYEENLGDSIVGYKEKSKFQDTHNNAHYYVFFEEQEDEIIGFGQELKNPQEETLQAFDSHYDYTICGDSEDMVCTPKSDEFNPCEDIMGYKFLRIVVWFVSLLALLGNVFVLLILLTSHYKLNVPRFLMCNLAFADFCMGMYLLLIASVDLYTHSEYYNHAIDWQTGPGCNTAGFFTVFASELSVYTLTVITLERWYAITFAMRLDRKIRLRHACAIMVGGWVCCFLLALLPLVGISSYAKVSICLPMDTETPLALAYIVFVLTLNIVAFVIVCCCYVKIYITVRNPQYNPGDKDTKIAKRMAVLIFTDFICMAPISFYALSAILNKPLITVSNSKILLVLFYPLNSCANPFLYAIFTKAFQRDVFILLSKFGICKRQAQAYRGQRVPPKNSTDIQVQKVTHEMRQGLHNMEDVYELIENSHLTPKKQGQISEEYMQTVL

Take `Clc1cccc2ccccc12`: the Potency result in assay [1], in assay [2], in assay [4], in assay [5], in assay [6] and in assay [7] was “inactive” each time. Further, the Potency entry in assay [8], in assay [9], in [10], in assay [12], in assay [13] and in assay [14] was “inactive” in each case. For the same compound, in [15], the Potency result was “inactive”. Also, in assay [3], the call was inactive. For the same compound, in assay [11], the max response was -5.43%.

With `ClCc1cccc(Cl)c1`, the Potency entry in [2], in assay [16], in assay [4], in [17], in assay [5] and in assay [6] was “inactive” each time. In addition, the Potency entry in assay [7], in assay [8], in assay [19], in assay [9], in assay [10] and in [20] was “inactive” in each case. In addition, the Potency result in assay [12], in assay [13], in assay [14] and in assay [15] was “inactive” throughout. Besides, in [3], the outcome was inactive. Also, the activity change, positive = activation in assay [18] is -9.7% [at 42.5 µM]. In assay [11], the max response is -0.225%.

With `O=S(=O)(Cl)c1ccccc1`, the Potency result in assay [1], in assay [2], in assay [4], in assay [5], in assay [6] and in assay [7] was “inactive” each time. The Potency entry in [8], in [19], in assay [9], in [10], in [20] and in [12] was “inactive” in each case. For the same compound, the Potency result in assay [13], in [14] and in [15] was “inactive” throughout. In addition, the outcome in assay [3] was inactive. Further, the max response in assay [11] was 11.8%.

As to `COC1=CC(=O)O[C@@H](CCc2ccccc2)C1`, the Potency entry in [1], in [16], in assay [4], in [5], in assay [6] and in assay [7] was “inactive” throughout. Also, the Potency entry in [8], in assay [19], in assay [9], in [10], in assay [20] and in assay [13] was “inactive” each time. Also, the Potency result in assay [14] and in [15] was “inactive” each time. Also, in assay [3], the compound was classed as inactive. The activity change, positive = activation in assay [18] is -29.7%. The max response in assay [11] is -25.1%.

In the case of `CC(C)=CCOc1c2occc2cc2ccc(=O)oc12`, the Potency result in [1], in assay [2], in assay [4], in [17], in [6] and in assay [7] was “inactive” throughout. The Potency result in assay [8], in assay [19], in [9], in assay [20], in [12] and in [13] was “inactive” in each case. For the same compound, the Potency result in assay [14] and in [15] was “inactive” in each case. In addition, the result in assay [3] was inactive. The activity change, positive = activation in assay [18] was -9.71% [at 42.5 µM]. The max response in [11] is -18%.

For `O=S1OC[C@@H]2[C@H](CO1)[C@]1(Cl)C(Cl)=C(Cl)[C@@]2(Cl)C1(Cl)Cl` (stereo not given in full), the Potency in assay [1] was 10.9 µM (active); in [2] it was 43.6 µM (active); in [4], 20.1 µM (active). Moreover, the Potency entry in [7] and in assay [8] was “inactive” throughout.

In the case of `CCOP(O)OCC`, the Potency result in [1], in [2], in assay [5], in [6], in assay [7] and in assay [8] was “inactive” in each case. In addition, the Potency result in assay [19], in [9], in [20], in [12], in assay [13] and in [14] was “inactive” in each case. Also, in assay [15], the Potency entry was “inactive”. In addition, the call in [3] was inactive. Further, the max response in [11] is 0.744%.

For the compound `ClCc1ccccc1`, the Potency entry in assay [1], in [4], in assay [5], in assay [6], in assay [7] and in assay [8] was “inactive” each time. Also, the Potency result in [19], in [9], in assay [10], in assay [20], in assay [13] and in [14] was “inactive” in each case. Moreover, the Potency entry in assay [15] is “inactive”. For the same compound, the compound was called inactive in [3]. In addition, the max response in assay [11] was 2.64%.
